Results as given in PubChem BioAssay AID1159580 (chemical genetic matrix, 2015).
The whole screen tested about 5,500 compounds, of which about 2,000 (36%) were called active. Roughly 18% stayed inconclusive and do not appear here. No stated cut-off is given here; in the data, active means normalized growth mostly below about 0.91 (no sharp cut-off); inconclusive means no clear call, values can overlap the other calls; inactive means mostly above about 0.92. Some of the results follow.

Experiment: chemical genetic growth profiling, strain panel (AID 1159580);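 further: tested at 20 µM; growth read once vehicle control cultures reached saturation at 30 °C; 1 = growth at the plate median or of vehicle wells; lower values mean less growth of the strain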
Conditions: S. cerevisiae deletion strains, growth OD

Measured: normalized growth

COc1ccc(/C=C/C(=O)c2ccc(O)cc2O)cc1
active: locus YAL021C, strain ccr4, active compounds read low 0.643 | locus YAL026C, strain drs2, active compounds read low 0.39 | locus YAL030W, strain snc1, active compounds read low 0.477 | locus YBL061C, strain skt5, active compounds read low 0.371 | locus YBR009C, strain hhf1, active compounds read low 0.329 | locus YBR023C, strain chs3, active compounds read low 0.296 | locus YBR171W, strain sec66, active compounds read low 0.736 | locus YBR231C, strain swc5, active compounds read low 0.35 | locus YBR279W, strain paf1, active compounds read low 0.486 | locus YCL011C, strain gbp2, active compounds read low 0.414 | locus YCL016C, strain dcc1, active compounds read low 0.398 | locus YCL061C, strain MRC1, active compounds read low 0.494 | locus YCL069W, strain vba3, active compounds read low 0.436 | locus YCR088W, strain abp1, active compounds read low 0.637 | locus YDL005C, strain med2, active compounds read low 0.412 | locus YDL040C, strain nat1, active compounds read low 0.68 | locus YDR001C, strain nth1, active compounds read low 0.546 | locus YDR069C, strain doa4, active compounds read low 0.815 | locus YDR137W, strain rgp1, active compounds read low 0.218 | locus YDR159W, strain sac3, active compounds read low 0.355 | locus YDR195W, strain ref2 0.69 | locus YDR297W, strain sur2, active compounds read low 0.643 | locus YDR334W, strain swr1, active compounds read low 0.383 | locus YDR335W, strain msn5, active compounds read low 0.477 | locus YDR392W, strain spt3, active compounds read low 0.107 | locus YEL003W, strain gim4, active compounds read low 0.333 | locus YEL037C, strain rad23, active compounds read low 0.678 | locus YEL061C, strain CIN8 (second series), active compounds read low 0.222 | locus YER015W, strain faa2, active compounds read low 0.496 | locus YER016W, strain bim1, active compounds read low 0.488 | locus YER111C, strain swi4, active compounds read low 0.193 | locus YER155C, strain BEM2 (second series), active compounds read low 0.125 | locus YFR010W, strain ubp6, active compounds read low 0.661 | locus YGL167C, strain pmr1, active compounds read low 0.782 | locus YGL173C, strain kem1, active compounds read low 0.326 | locus YGL227W, strain vid30, active compounds read low 0.246 | locus YGL240W, strain doc1, active compounds read low 0.349 | locus YGL253W, strain hxk2, active compounds read low 0.23 | locus YHR013C, strain ard1, active compounds read low 0.352 | locus YHR027C, strain rpn1, active compounds read low 0.59 | locus YHR030C, strain SLT2, active compounds read low 0.458 | locus YHR079C, strain IRE1, active compounds read low 0.48 | locus YHR142W, strain chs7, active compounds read low 0.175 | locus YJL092W, strain hpr5, active compounds read low 0.523 | locus YJL095W, strain BCK1 (second series), active compounds read low 0.187 | locus YJL095W, strain BCK1, active compounds read low 0.423 | locus YJL115W, strain asf1, active compounds read low 0.56 | locus YJL129C, strain trk1, active compounds read low 0.386 | locus YJL154C, strain vps35, active compounds read low 0.697 | locus YJL164C, strain tpk1, active compounds read low 0.324 | locus YJL166W, strain qcr8, active compounds read low 0.266 | locus YJL187C, strain SWE1, active compounds read low 0.492 | locus YJR066W, strain TOR1, active compounds read low 0.439 | locus YKL160W, strain elf1, active compounds read low 0.299 | locus YKR026C, strain gcn3, active compounds read low 0.784 | locus YKR091W, strain srl3, active compounds read low 0.699 | locus YLL001W, strain dnm1, active compounds read low 0.528 | locus YLL026W, active compounds read low 0.267 | locus YLL041C, strain sdh2, active compounds read low 0.615 | locus YLR027C, strain aat2, active compounds read low 0.369 | locus YLR113W, strain HOG1, active compounds read low 0.361 | locus YLR221C, strain rsa3, active compounds read low 0.28 | locus YLR258W, strain gsy2, active compounds read low 0.476 | locus YLR262C, strain YPT6 (second series), active compounds read low 0.221 | locus YLR320W, strain mms22, active compounds read low 0.14 | locus YLR342W, strain FKS1, active compounds read low 0.313 | locus YLR357W, strain rsc2, active compounds read low 0.633 | locus YLR370C, strain arc18, active compounds read low 0.619 | locus YLR384C, strain iki3, active compounds read low 0.671 | locus YML120C, strain ndi1, active compounds read low 0.336 | locus YMR058W, strain fet3, active compounds read low 0.34 | locus YMR125W, strain sto1, active compounds read low 0.205 | locus YMR129W, active compounds read low 0.707 | locus YMR205C, strain PFK2, active compounds read low 0.26 | locus YMR231W, strain pep5, active compounds read low 0.462 | locus YNL071W, strain lat1, active compounds read low 0.0785 | locus YNL183C, strain NPR1, active compounds read low 0.516 | locus YNL209W, strain ssb2, active compounds read low 0.661 | locus YNL248C, strain rpa49, active compounds read low 0.402 | locus YNL322C, strain KRE1 (second series), active compounds read low 0.618 | locus YNR049C, strain mso1, active compounds read low 0.631 | locus YOR001W, strain rrp6, active compounds read low 0.444 | locus YOR070C, strain gyp1, active compounds read low 0.336 | locus YOR080W, strain dia2, active compounds read low 0.631 | locus YOR083W, strain WHI5, active compounds read low 0.479 | locus YOR106W, strain vam3, active compounds read low 0.38 | locus YOR231W, strain MKK1, active compounds read low 0.495 | locus YOR265W, strain rbl2, active compounds read low 0.535 | locus YOR270C, strain vph1, active compounds read low 0.161 | locus YOR290C, strain snf2, active compounds read low 0.28 | locus YPL051W, strain arl3, active compounds read low 0.273 | locus YPL078C, strain atp4, active compounds read low 0.32 | locus YPL106C, strain sse1, active compounds read low 0.458 | locus YPL240C, strain hsp82, active compounds read low 0.44 | locus YPL256C, strain CLN2, active compounds read low 0.5
